The whole screen tested about 310,000 compounds, of which about 18,000 (5.8%) were called active. Entries that show only a call come without a potency. Another 22% or so got no clear call; they are omitted. This is one part of a sample in which actives are shown more often than they occur. Values without a mark were called inactive. Calls come from the whole dose curve; as a rule, active = well fitted inhibition curve with a large enough effect; inconclusive = small, poorly fitted or top-dose-only effect, or another doubt; inactive = no such curve, though single readings can be large or run the other way.
Assay: Primary qHTS for delayed death inhibitors of the malarial parasite plastid, 48 hour incubation
Details: P. falciparum luciferase growth in erythrocytes; series mostly up to 28.7 µM
Procedure, shortened: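 Compounds are pin-transferred into medium, infected erythrocytes (2% hematocrit, 0.1% parasitemia final) are added, and plates sit one parasite generation at 37 C in 5% CO2. Detection reagent is then added and luminescence measured.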
Potency is the fitted concentration of half-maximal effect.

| SMILES | Potency | activity change, negative = inhibition |
| --- | --- | --- |
| COc1ccc(C2=NS(=O)(=O)N(C)C(C(=O)N(C)Cc3ccccc3)=C2)cc1 | inactive | – |
| O=C(Cc1ccc(Cl)cc1)NC1CCS(=O)(=O)C1 (configuration not stated) | inactive | – |
| CC1CCCCC1NC(=O)CCS(=O)(=O)c1ccc2c(c1)NC(=O)CO2 (configuration not stated) | inactive | – |
| COC(=O)c1cccc(N(CC(=O)NCC2CCCO2)C(=O)CCC(=O)Nc2cc(C)on2)c1 (configuration not stated) | inactive | – |
| CN(C)c1ccc(CNC(=O)CN2C(=O)COc3ccc(S(=O)(=O)N4CCCC4)cc32)cc1 | inactive | – |
| CCc1ccc(OCC(=O)OC(C)C(=O)NC2CC2)cc1 (configuration not stated) | inactive | – |
| Cc1cc(C)cc(OCc2nnc(SCC(=O)OC3CCCCC3)o2)c1 | inactive | – |
| Cn1nc(C(F)(F)F)c(-c2ccc(F)cc2)c1NC(=O)CSCC(=O)O | inactive | – |
| COCC1CCN(C(=O)CCc2nnc(C3(c4ccc(Cl)cc4)CCC3)o2)C1 (configuration not stated) | inactive | – |
| COCCN(Cc1ccccc1)C(=O)Cc1ccc(S(=O)(=O)N2CCOCC2)s1 | 10.4 µM (active) | – |
| CCOc1ccc(S(=O)(=O)N2CCCCC2)cc1NC(=O)CN1CCCC1c1cccs1 (configuration not stated) | 4.65 µM (active) | – |
| O=c1c2ccccc2cnn1Cc1n[nH]c(=S)n1-c1ccccc1F | inactive | – |
| Clc1ccc(C[n+]2cc(-c3ccc(Cl)cc3)n3c2CCC3)cc1 | 0.828 µM (active) | – |
| Cc1cccc(NS(=O)(=O)c2ccc(-c3cnc(C4CC4)o3)cc2)c1 | inactive | – |
| CC1CCC(NS(=O)(=O)c2ccc3c(c2)CC(=O)N3)CC1 (configuration not stated) | inactive | – |
| CCC(C)[C@H](NC(=O)N1c2ccccc2NC(=O)[C@@H]1C(C)C)C(=O)N[C@@H](Cc1ccccc1)C(=O)O (some centres not stated) | inactive | – |
| COc1ccccc1CN(C)c1nnnn1-c1ccccc1 | inactive | – |
| Cc1cc2c(=O)n(CC(=O)NCC(=O)Nc3ccc(C(C)C)cc3)cnc2s1 | inactive | – |
| O=C1NC(=O)C(c2ccc(Cl)cc2)N1 (configuration not stated) | inactive | – |
| O=C(C[n+]1cc(-c2ccc(Cl)c(Cl)c2)n2c1CCC2)c1cccs1 | 2.08 µM (active) | – |
| CCN(CC)S(=O)(=O)c1ccc2[nH]c(=O)cc(C(=O)N(C)C3CCS(=O)(=O)C3)c2c1 (configuration not stated) | inactive | – |
| COc1ccc(CN(C(=O)CSc2nnc(-c3ccc(OC)c(OC)c3)o2)c2ccc(F)cc2)cc1 | 9.28 µM (active) | – |

| SMILES | Potency | activity change, negative = inhibition |
| --- | --- | --- |
| NC(=O)C(Cc1ccccc1)NC(=O)C12CC3CC(CC(C3)C1)C2 (configuration not stated) | inactive | – |
| CCOc1ccc(NC(=O)CN(C)C(=O)c2c(C)noc2C)cc1OCC | inactive | – |
| O=C(COc1coc(CN2CCN(c3ccccc3)CC2)cc1=O)Nc1ccccc1F | inactive | – |
| CC(=O)N1CCC(C(=O)OCc2ccc(Cl)cc2)(c2ccccc2)CC1 | inactive | – |
| CCCc1cc(=O)n2[nH]c(C)c(-c3ccc(Cl)cc3)c2n1 | inactive | – |
| CC(NS(=O)(=O)c1ccc(Br)cc1)C(=O)NCC1CCCO1 (configuration not stated) | inactive | – |
| O=C1CC(N2CCN(C(c3ccccc3)c3ccccc3)CC2)C(=O)N1 (configuration not stated) | inactive | – |
| N=C(N)SCc1cccc2ccccc12 | 9.28 µM (active) | – |
| Cc1c(Cc2ccccc2)c(=O)oc2cc(OCC(N)=O)ccc12 | 4.15 µM (active) | – |
| C=CCOc1cccc(CNCc2cccnc2)c1 | inactive | – |
| COc1ccc(CN2CC(C(=O)NC3CCCCC3)CC2=O)cc1 (configuration not stated) | inactive | – |
| Cc1ccc(C(=O)NC(=S)Nc2ccc(N3CCOCC3)cc2)cc1 | inactive | – |
| COCCNC(=O)c1ccccc1NS(=O)(=O)c1ccc(C)c([N+](=O)[O-])c1 | inactive | – |
| Cc1cc(Cl)ccc1OCCCC(=O)Nc1cccc(-n2cnnn2)c1 | inactive | – |
| CCCc1nn2c(=O)cc(CSCC(=O)Nc3cccc(C)c3)nc2s1 | inactive | – |
| CC(=O)c1c(C)[nH]c(C(=O)OCC(=O)Nc2c(C)n(C)n(-c3ccccc3)c2=O)c1C | inactive | – |
| CCN1CCN(C(=O)C2CCN(S(=O)(=O)c3cc(Cl)ccc3Cl)CC2)CC1 | inactive | – |
| CN(C)CCNc1ccc(-c2n[nH]c(=O)c3ccccc23)cc1[N+](=O)[O-] | inactive | – |
| Cc1cc(NC(=O)CSC2=NS(=O)(=O)c3cc(Cl)ccc3N2)no1 | inactive | – |
| Fc1ccc2[nH]c3c(N4CCN(Cc5ccc6c(c5)OCO6)CC4)ncnc3c2c1 | 5.22 µM (active) | – |
| CCOC(=O)Cc1ncccc1C(=O)Nc1ccc(OC)cc1 | 13.1 µM (active) | – |
| CCCOc1ccc(C(=O)CCC(=O)OC(C)C(=O)Nc2ccc(NC(C)=O)cc2)cc1 (configuration not stated) | inactive | – |

| SMILES | Potency | activity change, negative = inhibition |
| --- | --- | --- |
| Cc1ccc(S(=O)(=O)NCc2ccc(C(=O)NC3CCC(C)CC3)cc2)cc1 (configuration not stated) | inactive | – |
| CN1C/C(=C/c2cccs2)C(=O)/C(=C\c2cccs2)C1 | inactive | – |
| COc1ccc2cc(C(=O)C3CCCN(C(=O)c4sc(C)nc4C)C3)ccc2c1 (configuration not stated) | inactive | – |
| Cc1ccccc1NC(=O)C(C)OC(=O)CCC(=O)N(CC(C)C)c1c(N)n(CC(C)C)c(=O)[nH]c1=O (configuration not stated) | inactive | – |
| COc1ccccc1NC(=O)CSc1nnc(Cc2cccn2C)n1-c1ccc(F)cc1 | 10.4 µM (active) | – |
| CCOC(=O)c1c(C)[nH]c(C)c1S(=O)(=O)NCCCc1ccco1 | inactive | – |
| CC(=O)Nc1ccc(S(=O)(=O)N(C)c2nc3ccccc3nc2Cl)cc1 | inactive | – |
| O=C(NCc1ccccc1)c1onc(CSc2nc3ccccc3[nH]2)c1C(=O)NCc1ccccc1 | 1.17 µM (active) | – |
| CCOc1ccc(N2C(=O)CSC2=NC#N)cc1 | inactive | – |
| COc1ccc(Br)cc1/C=N/NC(=O)c1cccc(S(=O)(=O)N2CCOCC2)c1 | – | 11.9% [at 5.75 µM] |
| CC1CN(C(=S)Nc2ccc(Br)cc2Cl)CC(C)O1 (configuration not stated) | inactive | – |
| CC(/C=C/c1ccccc1)=N\NC(=O)C1CC1(C)c1ccccc1 (configuration not stated) | 11.7 µM (active) | – |
| Cc1ccc(C)c(S(=O)(=O)N2CCN(C(=O)Nc3ccccc3)CC2)c1 | inactive | – |
| O=C(Cn1c(NCCO)nc2ccccc21)c1ccc(Cl)cc1Cl | 13.1 µM (active) | – |
| CC(C)C[C@H](CO)Nc1nc(N(C)c2cccc(Cl)c2)c2ncn(C(C)C)c2n1 | 13.1 µM (active) | – |
| COc1ccc(/C=N\NC(=O)c2sc(N)nc2C)cc1OC | inactive | – |
| Cc1ccc(S(=O)(=O)CCC(=O)OCC(=O)N(C)C2CCS(=O)(=O)C2)cc1 (configuration not stated) | inactive | – |
| Cc1[nH]c2c(C(=O)N3CCCC(CCC(=O)NCc4ccccc4F)C3)cccc2c1C (configuration not stated) | 11.7 µM (active) | – |
| O=C(NCCS(=O)(=O)N1CCN(c2ccc(F)cc2)CC1)c1ccc2c(c1)OCO2 | inactive | – |
| COc1ccc(NC(=O)[C@H](NC(=O)[C@@H]2Cc3ccccc3CN2)c2ccccc2)cc1 | inactive | – |
| O=C(Cn1cnc2ccccc21)Nc1ccccc1-c1ccccc1 | inactive | – |
| COc1ccccc1CN1CC(C(=O)NCCc2cn[nH]c2)CCC1=O (configuration not stated) | inactive | – |

| SMILES | Potency | activity change, negative = inhibition |
| --- | --- | --- |
| COc1ccc(NC(=S)NCC2CCN(c3ccc(OC)cc3)C2)cc1 (configuration not stated) | 11.7 µM (active) | – |
| CCc1ccc(OC(C)C(=O)Nc2ccc(S(=O)(=O)Nc3cc(C)on3)cc2)cc1 (configuration not stated) | inactive | – |
| O=C(CC1NCCNC1=O)Nc1ccc(Oc2ccccc2)cc1 (configuration not stated) | inactive | – |
| O=C(C1CC(=O)N(c2ccc(F)cc2)C1)N1CCN(c2ccccc2)CC1 (configuration not stated) | inactive | – |
| CN1CCc2nc(SC(C(=O)O)c3ccccc3)c(C#N)c(-c3cccs3)c2C1 (configuration not stated) | inactive | – |
| Cc1ccc(S(=O)(=O)N2CCCCC2)cc1NC(=O)c1cccnc1 | inactive | – |
| O=C(NCc1ccccc1)C1C(=O)N(Cc2ccccc2)C(=O)C1C1(O)CCCC1 (configuration not stated) | inactive | – |
| CN(C(=O)CC1C(=O)NCCN1Cc1ccc(F)cc1Cl)C1CCCCC1 (configuration not stated) | 11.7 µM (active) | – |
| COc1ccc(NC(=O)CCCNC(=O)Cn2cnc3sc4c(c3c2=O)CCCC4)cc1OC | inactive | – |
| CC(=O)c1ccc(N2Cc3ccccc3C2)cc1 | inactive | – |
| O=C(CN1CCC(NC(=O)C2CC2)CC1)Nc1ccccc1[N+](=O)[O-] | inactive | – |
| CN(C)CCCNC(=S)N1CCC(c2nc3ccccc3[nH]2)CC1 | inactive | – |
| Cc1onc(-c2ccccc2)c1C(=O)N1CCN(S(=O)(=O)c2ccccc2C(F)(F)F)CC1 | inactive | – |
| CC1Cc2ccccc2N1S(=O)(=O)c1ccc(Cl)nc1 (configuration not stated) | inactive | – |
| COc1cccc(/C=N/Nc2ccc(Cl)nn2)c1 | inactive | – |
| CS(=O)(=O)N(Cc1ccc(Cl)cc1)c1ccc(C(=O)NCCSCc2ccco2)cc1 | inactive | – |
| CSc1ccccc1-c1nnc(-c2ccc(Cl)cc2)o1 | inactive | – |
| O=C(Nc1ccccc1)OCc1cn(-c2ccc(Cl)cc2)nn1 | inactive | – |
| O=C(NCCO)C(=O)NCC(c1ccc2c(c1)OCO2)N1CCN(c2ccc(F)cc2)CC1 (configuration not stated) | inactive | – |
| CSc1ccccc1C(=O)OCC(=O)N1CCN(C(C)=O)CC1 | inactive | – |
| COc1cccc(-c2coc3cc4oc(=O)c(CC(=O)O)c(C)c4cc23)c1 | inactive | – |
| Cc1cc(C(F)(F)F)nc(SCC(=O)Nc2nccs2)n1 | inactive | – |

| SMILES | Potency | activity change, negative = inhibition |
| --- | --- | --- |
| Cc1ccc(S(=O)(=O)N(CC(=O)NCCSC2CCCCC2)c2ccccc2F)cc1 | 4.65 µM (active) | – |
| Cc1[nH]n(C)c(=O)c1C(=O)c1c(-c2c(Cl)cccc2Cl)noc1C | inactive | – |
| Cc1ccc(C(=O)N(CC(=O)NC2CCCC2)c2ccc(F)cc2)s1 | inactive | – |
| CCOC(=O)N1CCN(Cc2nc3cc(NC(C)=O)ccc3n2C)CC1 | inactive | – |
| CCn1cc(C(=O)N[C@@H](C)C(=O)NCCO)c(=O)c2cc3c(cc21)OCO3 | inactive | – |
| Oc1ccccc1N1CCN(c2ncnc3sc(-c4ccccc4)cc23)CC1 | 13.1 µM (active) | – |
| Cn1c(CCC(=O)Nc2ccccc2F)nnc1SCC(=O)Nc1ccccc1Cl | inactive | – |
| Cc1[nH][nH]c(=O)c1C(c1ccc2c(c1)OCO2)c1c(C)[nH][nH]c1=O | inactive | – |
| COc1cccc(N(CC(=O)NC2CCCC2)C(=O)Cn2nnc(-c3ccc(C)cc3)n2)c1 | inactive | – |
| O=C(OCCN=C1NS(=O)(=O)c2ccccc21)c1cccc([N+](=O)[O-])c1 | inactive | – |
| CC(C)Nc1ccc(-n2nc3ccccc3[n+]2[O-])cc1 | inactive | – |
| COCc1cc(=O)n2[nH]c(C)c(-c3ccccc3)c2n1 | inactive | – |
| COc1ccc(CCNS(=O)(=O)c2cn(C)nc2C)cc1 | inactive | – |
| COc1cccc(CNC(=O)CCC2CCCN(C(=O)c3ccc(F)c(Cl)c3)C2)c1 (configuration not stated) | inactive | – |
| CCN(CC)CCC(c1cc(OC)c(OC)c(OC)c1)c1c(OC)cc(OC)c2c(-c3ccccc3)cc(=O)oc12 (configuration not stated) | 3.29 µM (active) | – |
| O=C(c1ccc(Cn2cc([N+](=O)[O-])cn2)o1)N1CCCC1 | inactive | – |
| O=C(Nc1ccc(F)cc1)C(=O)c1cn(CC(=O)N2CCOCC2)c2ccccc12 | inactive | – |
| CC(C)=CCN1CCN(CCCc2ccccc2)CC1CCO (configuration not stated) | inactive | – |
| O=C(CCN1C(=O)[C@@H]2Cc3ccccc3CN2C1=O)NCc1ccccc1 | inactive | – |
